The entries come from a sample that favours hits as a whole.
12-LOX inh: Primary qHTS assay for inhibitors of human arachidonate 12S-lipoxygenase (ALOX12): Round 2 | purified 12hLO, xylenol orange hydroperoxide absorbance | Potency, µM (doses to about 108 µM), for inactives: at the top dose activity change, negative = inhibition, hits mostly inhibitors | actives 1.1% (n = 580,000) | AID 1671190, 2021; note: potency is the fitted concentration of half-maximal effect
Target sequence (P18054 whole entry, looked up): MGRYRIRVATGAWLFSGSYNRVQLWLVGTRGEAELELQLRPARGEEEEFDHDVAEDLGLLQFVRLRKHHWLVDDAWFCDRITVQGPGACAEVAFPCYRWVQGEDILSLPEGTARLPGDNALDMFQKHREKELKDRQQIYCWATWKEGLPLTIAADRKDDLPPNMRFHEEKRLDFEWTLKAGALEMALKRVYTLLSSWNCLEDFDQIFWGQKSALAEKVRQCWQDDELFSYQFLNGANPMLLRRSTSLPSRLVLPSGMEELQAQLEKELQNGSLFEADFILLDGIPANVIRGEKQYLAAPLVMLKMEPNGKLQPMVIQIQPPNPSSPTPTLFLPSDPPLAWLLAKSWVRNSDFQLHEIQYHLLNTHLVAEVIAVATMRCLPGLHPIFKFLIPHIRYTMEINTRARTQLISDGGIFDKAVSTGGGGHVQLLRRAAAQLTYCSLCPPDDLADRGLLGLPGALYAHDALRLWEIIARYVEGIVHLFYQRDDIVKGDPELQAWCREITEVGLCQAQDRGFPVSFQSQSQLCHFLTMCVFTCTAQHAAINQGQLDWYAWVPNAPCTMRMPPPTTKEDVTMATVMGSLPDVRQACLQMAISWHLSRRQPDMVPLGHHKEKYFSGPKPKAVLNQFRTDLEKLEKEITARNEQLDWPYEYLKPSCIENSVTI
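Purified human 12hLO (150 nM final) in 25 mM Hepes, 0.01% Triton X-100, pH 7.0 was preincubated 15 min at room temperature with compound. Then 40 uM arachidonic acid was added, 30 min. Hydroperoxide was read by Fe-XO absorbance ratio 573/405 nm.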
HT1080NT lethal: qHTS for induction of synthetic lethality in tumor cells producing 2HG: qHTS for the HT-1080-NT fibrosarcoma cell line; HT-1080-NT fibrosarcoma viability, CellTiter-Glo ATP luminescence, 48 h; Potency, µM (top dose mostly 46.1 µM), without a hit: at the top dose activity, negative = less viability, hits mostly cytotoxic; actives 1.6% (n = 360,000); AID 686970, 2013;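 note: NT is the 2HG producing partner of a matched IDH1 knockdown line; potency is the fitted concentration of half-maximal effect; 0% = DMSO-treated cells and -100% = media-only wells without cells; nearly all actives have a fitted effect of over 55% in size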
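Toxicity toward the 2HG-producing NT line was scored as %Activity, normalised to DMSO and no-cell wells, from CellTiter-Glo luminescence after 48 hours' treatment.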
IL-1B inflam inh: qHTS for Inhibitors of Inflammasome Signaling: IL-1-beta AlphaLISA Primary Screen; actives 4.7% (n = 360,000); activity change, % at 57.5 µM; THP-1 LPS/ATP IL-1B secretion, AlphaLISA, 16 h; stronger effect = lower value; in the data active = activity change below about -50%; inconclusive = mostly about -30% to -49%
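Secreted IL-1B measured by AlphaLISA bead assay after 16 h compound exposure of THP-1 cells; compounds (final up to 57.5 uM) added 1 h before LPS (250 ng/mL) and ATP (1.25 mM) stimulation; lower signal means less secretion.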
DT40 TDP1 CPT: qHTS for Inhibitors of human tyrosyl-DNA phosphodiesterase 1 (TDP1): qHTS in cells in presence of CPT; chicken DT40 Tdp1-/-;hTDP1 cells + 20 nM CPT, ATP luminescence, 48 h; Potency, µM (series often up to 46.2 µM), without a hit: at the highest dose activity change, negative = growth inhibition, usual class: inhibitors; actives 12% (n = 420,000); AID 686979, 2013; note: potency is the fitted concentration of half-maximal effect; nearly all actives have a fitted effect of over 55% in size
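Chicken DT40 Tdp1-/- cells stably complemented with human TDP1 were seeded at 400 cells/well in medium containing 20 nM camptothecin, exposed to pin-transferred compounds, and grown at 37 °C for at least 48 hr. Viability was read as ATP luminescence.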
HT1080 IDH1KD tx: qHTS for induction of synthetic lethality in tumor cells producing 2HG: qHTS for the HT-1080-IDH1KD cell line; HT-1080 IDH1 knockdown viability, ATP luminescence, 48 h; Potency, µM (highest dose often 46.1 µM), for the others: at the top dose activity, negative = toxicity, hits mostly cytotoxic; actives 2% (n = 360,000); AID 686971, 2013;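 note: potency is the fitted concentration of half-maximal effect; 0% = DMSO wells and -100% = cell-free medium wells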
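After a 2 h attachment period, IDH1KD HT-1080 cells took pin-transferred compound for 48 h at 37 °C; ATP-based luminescence after 10 min room-temperature reagent incubation reported viability.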
DT40 TDP1 no CPT: qHTS for Inhibitors of human tyrosyl-DNA phosphodiesterase 1 (TDP1): qHTS in cells in absence of CPT; DT40 Tdp1-/- hTDP1 cells, no CPT, ATP luminescence, 48 h; Potency, µM (highest dose often 46.2 µM), inactives show at the highest dose activity change, negative = growth inhibition, actives largely listed as inhibitors; actives 15% (n = 420,000); note: potency is the fitted concentration of half-maximal effect; nearly all actives have a fitted effect of over 55% in size
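Chicken DT40 Tdp1-/- cells stably complemented with human TDP1 were seeded at 400 cells/well with DMSO in place of 20 nM camptothecin. After compound pinning, cells grew at least 48 hr at 37 °C; viability read by CellTiter-Glo luminescence.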
An asterisk follows results filed as active; [ ] = another dose, or the depositor's remark. Unless noted, calls come from the whole dose curve; as a rule, active = well fitted curve in the direction sought with a large enough effect; inconclusive = small, poorly fitted or top-dose-only effect, or another doubt; inactive = no such curve, though single readings can be large; an effect the other way counts as inactive or inconclusive. Unless noted, % is set by controls: 0 for no effect and ±100 for the full control effect.

What do the screens show for `Cc1cn([C@H](C(=O)NCCCCCCCCCCC(=O)N2CCN(C(=O)OC(C)(C)C)CC2)[C@@H](C)O)nn1`?
12-LOX inh: 7.6%; HT1080NT lethal: -3.1%; IL-1B inflam inh: 31.5; DT40 TDP1 CPT: 23.1µM*; HT1080 IDH1KD tx: -6.7%; DT40 TDP1 no CPT: 16.4µM*

How did COc1ccc(N2CCN(c3ccc(C(=O)O)cc3[N+](=O)[O-])CC2)cc1 do in these assays?
12-LOX inh: 0.0%; HT1080NT lethal: 10.9%; IL-1B inflam inh: -3.2; DT40 TDP1 CPT: 20.5%; HT1080 IDH1KD tx: -2.8%; DT40 TDP1 no CPT: 8.1%

What do the screens show for `COC(=O)c1ccc(CN2CCOc3ccc(C(O)c4cccnc4)cc3C2)cc1` (stereo not drawn)?
12-LOX inh: 18.2%; DT40 TDP1 CPT: 2.8%[9.04 µM]; DT40 TDP1 no CPT: -16.9%

What do the screens show for `C=CCn1c(SCC(=O)Nc2ccc(Br)cc2)nc(O)cc1=O`?
12-LOX inh: 3.16µM*; HT1080NT lethal: -14.8%; IL-1B inflam inh: 10.5; DT40 TDP1 CPT: -11.2%; HT1080 IDH1KD tx: -12.9%; DT40 TDP1 no CPT: 10.8%

What do the screens show for `COc1cccc(CNC(=O)COc2ccc(C(=O)c3ccccc3)cc2)c1`?
12-LOX inh: -14.3%; HT1080NT lethal: inconclusive; IL-1B inflam inh: -19.9; DT40 TDP1 CPT: inconclusive; HT1080 IDH1KD tx: inconclusive; DT40 TDP1 no CPT: 16.4µM*

Results for CCOC(=O)N1CCN(C(=O)CN(C)S(=O)(=O)c2ccc(Cl)cc2)CC1 ?
12-LOX inh: -5.3%; HT1080NT lethal: 6.2%; IL-1B inflam inh: 26.9; DT40 TDP1 CPT: 1.5%; HT1080 IDH1KD tx: 10.6%; DT40 TDP1 no CPT: 8.6%

Results for COCCNC(=O)c1cn(CCOC)c(=O)c2c1c1ccccc1n2C ?
12-LOX inh: 50.1%; HT1080NT lethal: 0.7%; IL-1B inflam inh: 49.1; DT40 TDP1 CPT: 11.9%; HT1080 IDH1KD tx: 1.5%; DT40 TDP1 no CPT: 5.0%

Results for NC(=O)CSc1nc2ccccc2c(=O)n1Cc1ccco1 ?
12-LOX inh: 0.0%; HT1080NT lethal: 8.2%; IL-1B inflam inh: -0.9; DT40 TDP1 CPT: -3.2%; HT1080 IDH1KD tx: -1.7%; DT40 TDP1 no CPT: -16.9%

Results for O=C1c2ccccc2C(Nc2ccc3c(c2)OCCO3)N1c1ccc(Cl)cn1 (stereo not drawn) ?
12-LOX inh: 413.7%; HT1080NT lethal: -5.0%; IL-1B inflam inh: 18.6; DT40 TDP1 CPT: inconclusive; HT1080 IDH1KD tx: -3.6%; DT40 TDP1 no CPT: 16.4µM*

What do the screens show for `FC(F)(F)c1cccc(C=C(c2nc3ccccc3s2)c2nc3ccccc3s2)c1`?
12-LOX inh: 12.8%

What do the screens show for `CC(C)COc1cccc(C(=O)Nc2ccc(CN3CCOCC3)cc2)c1`?
12-LOX inh: 70.0%; HT1080NT lethal: -14.8%; IL-1B inflam inh: -81.6*; DT40 TDP1 CPT: 23.1µM*; HT1080 IDH1KD tx: inconclusive; DT40 TDP1 no CPT: inconclusive

What do the screens show for `C[C@@H]1CN([C@@H](C)CO)C(=O)CCCn2cc(nn2)CO[C@H]1CN(C)S(=O)(=O)c1ccc(-c2ccccc2)cc1`?
12-LOX inh: -2.2%; HT1080NT lethal: 1.3%; IL-1B inflam inh: 33.8; DT40 TDP1 CPT: 9.2µM*; HT1080 IDH1KD tx: 8.5%; DT40 TDP1 no CPT: 6.51µM*

Results for CC(C)(C)OC(=O)N(CCc1ccccc1)Cc1ccc(OCc2cccc(NC(=O)C3CC3)c2)cc1 ?
12-LOX inh: inconclusive; HT1080NT lethal: 1.7%; IL-1B inflam inh: inconclusive; DT40 TDP1 CPT: 5.8µM*; HT1080 IDH1KD tx: -0.3%; DT40 TDP1 no CPT: 4.61µM*

How did CCCCN1C(=O)C(CC(=O)NC(C)(C)CC)Sc2ncccc21 (stereo not drawn) do in these assays?
12-LOX inh: -5.5%

How did COC(=O)N1C(=O)[C@](CC(C)C)(c2ccccc2)N1C(=O)OC do in these assays?
12-LOX inh: -22.2%; HT1080NT lethal: 5.0%; DT40 TDP1 CPT: 20.6µM*; HT1080 IDH1KD tx: -3.6%; DT40 TDP1 no CPT: 16.4µM*

How did CCOc1ccccc1-n1c(SCC(=O)Nc2ccc(CC)cc2)nc2n[nH]c(C)c2c1=N do in these assays?
HT1080NT lethal: -9.3%; IL-1B inflam inh: -7.1; DT40 TDP1 CPT: 11.6µM*; HT1080 IDH1KD tx: inconclusive; DT40 TDP1 no CPT: 13µM*

Results for Cc1nc(-c2ccc(F)cc2)n(CC(=O)Nc2ccccc2)c(=O)c1CCO ?
12-LOX inh: -2.3%

What do the screens show for `CC(C)n1nc(C(=O)NCc2ccc3c(c2)OCO3)c2ccccc2c1=O`?
12-LOX inh: inconclusive; HT1080NT lethal: -2.3%; IL-1B inflam inh: 28.1; DT40 TDP1 CPT: 16.4µM*; HT1080 IDH1KD tx: -2.3%; DT40 TDP1 no CPT: 20.6µM*

Results for COc1cccc(CNCCSc2nnnn2C)c1OCc1ccc(Cl)cc1 ?
12-LOX inh: -15.3%; DT40 TDP1 CPT: 20.6µM*; DT40 TDP1 no CPT: inconclusive

How did O=C(Nc1ccc(C(F)(F)F)cc1)N1CCCC1c1nncn1C1CCCC1 (stereo not drawn) do in these assays?
12-LOX inh: 13.0%

What do the screens show for `CCCCCC(=O)Nc1nc(C)c(-c2csc(Nc3ccccc3OC)n2)s1`?
12-LOX inh: -29.5%; HT1080NT lethal: -7.3%; IL-1B inflam inh: -8.1; DT40 TDP1 CPT: 23.1µM*; HT1080 IDH1KD tx: -11.5%; DT40 TDP1 no CPT: 18.4µM*
